Source: PubChem BioAssay (Tox21)
Results filed as inconclusive are left out. The source made the active and inactive calls. Calls follow the shape of the full dose curve.

What was measured:
[1] = target: Acetylcholinesterase (Homo sapiens) (UniProt P22303); experiment: Acetylcholinesterase (AChE) small molecule antagonists: colormetric cell-based qHTS assay (AID 1347395); also: nearly all actives have a fitted effect of over 30% in size
How it was run: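 Cells (SH-SY5Y, 2,000 per well) are seeded and left overnight at 37 C. Compound is added for 30 min, then DTNB and acetylthiocholine for a further 90 min at 37 C before absorbance-based thiocholine detection.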

[2] = target: Acetylcholinesterase (Homo sapiens) (UniProt P22303); experiment: Acetylcholinesterase (AChE) small molecule antagonists: enzyme-based qHTS assay (AID 1347397); conditions: Potency: AChE enzyme activity inhibition; outcome: AChE enzyme activity inhibition; also: nearly all actives have a fitted effect of over 55% in size
How it was run: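 Enzyme inhibition was scored from DTNB-detected thiocholine formed by recombinant human AChE acting on acetylthiocholine. The 30 min compound preincubation and 10 min substrate reaction were both run at room temperature, with DMSO as vehicle control.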

[3] = target: Acetylcholinesterase (Homo sapiens) (UniProt P22303); experiment: Acetylcholinesterase (AChE) small molecule antagonists: fluorescence cell-based qHTS assay (AID 1347398); conditions: Potency: AChE activity; outcome: AChE activity; also: nearly all actives have a fitted effect of over 50% in size
How it was run: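 Endogenous acetylcholinesterase of SH-SY5Y neuroblastoma cells is measured in situ. After overnight attachment and 30 min compound exposure, cells receive acetylthiocholine and Thiolite Green; fluorescence is read after 40 min at room temperature.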

[4] = target: Acetylcholinesterase (Homo sapiens) (UniProt P22303); experiment: Acetylcholinesterase (AChE) small molecule antagonists: enzyme-based qHTS assay with human liver microsomes (AID 1347399); conditions: Potency: qHTS inhibition; outcome: qHTS inhibition; also: nearly all actives have a fitted effect of over 60% in size
How it was run: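 Recombinant human AChE (50 mU/mL in the enzyme mix) and human liver microsomes (0.25 mg/mL final) were preincubated with compound and NADPH (0.25 mg/mL final) for 30 min at 37 C. Acetylthiocholine/DTNB was then added; thiocholine was read colorimetrically after 10 min at room temperature.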

Measured: Potency
Potency is read from the fitted curve at half-maximal effect.

Chain of Acetylcholinesterase (Homo sapiens) (P22303 whole entry, looked up): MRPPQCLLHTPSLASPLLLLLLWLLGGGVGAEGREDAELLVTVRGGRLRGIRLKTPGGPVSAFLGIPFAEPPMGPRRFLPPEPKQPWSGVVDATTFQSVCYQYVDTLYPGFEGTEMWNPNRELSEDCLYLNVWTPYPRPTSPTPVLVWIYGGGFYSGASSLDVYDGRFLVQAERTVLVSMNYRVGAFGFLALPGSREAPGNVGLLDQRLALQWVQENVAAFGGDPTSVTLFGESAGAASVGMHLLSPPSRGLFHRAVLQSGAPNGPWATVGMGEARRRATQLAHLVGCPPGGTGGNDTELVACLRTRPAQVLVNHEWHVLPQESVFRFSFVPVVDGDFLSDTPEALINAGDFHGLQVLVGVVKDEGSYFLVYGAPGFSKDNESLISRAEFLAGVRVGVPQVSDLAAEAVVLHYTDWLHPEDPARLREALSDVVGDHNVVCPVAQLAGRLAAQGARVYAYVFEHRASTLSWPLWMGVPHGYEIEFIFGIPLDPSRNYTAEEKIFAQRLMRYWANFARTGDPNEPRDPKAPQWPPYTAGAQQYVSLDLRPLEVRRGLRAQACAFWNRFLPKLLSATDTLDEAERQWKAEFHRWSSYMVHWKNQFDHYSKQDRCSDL

CC(=O)Nc1ccc(S(=O)(=O)Cl)cc1
inactive: [1] | [2] | [3] | [4]

C1C2OC2C2C1C1CC2C2OC12 (stereo unspecified)
inactive: [1] | [2] | [3] | [4]

COc1ccc2cccc(CCNC(C)=O)c2c1
inactive: [1] | [2] | [3] | [4]

CC[C@H]1CC[C@H](NCc2cc3c(cc2OC)[C@H]2C[C@H]2C(=O)N3C)[C@H](c2ccccc2)N1
inactive: [2] | [4]
active: [1] 31.7 µM | [3] 35.6 µM

CCN(CC)CC
inactive: [1] | [2] | [3] | [4]

Cc1cccc(C)c1NC(=O)C(C)N (stereo unspecified)
inactive: [1] | [2] | [3] | [4]

Clc1ccc(C(Cn2ccnc2)OCc2ccc(Sc3ccccc3)cc2)c(Cl)c1 (stereo unspecified)
inactive: [1] | [2] | [3] | [4]

CCCCCCC(C)Nc1ccc(Nc2ccccc2)cc1 (stereo unspecified)
inactive: [1] | [2] | [3] | [4]

CC1OC(=O)C(C)OC1=O (stereo unspecified)
inactive: [1] | [2] | [3] | [4]

CNC(=S)NC
inactive: [1] | [2] | [3] | [4]

O=C(OC(=O)c1ccccc1)c1ccccc1
inactive: [1] | [2] | [3] | [4]

CC1=CC(=O)[C@H]2C[C@@H]1C2(C)C
inactive: [1] | [2] | [3] | [4]

S=P(N1CC1)(N1CC1)N1CC1
active: [1] 66.7 µM | [2] 59.4 µM | [3] 33.4 µM | [4] 74.8 µM

O=C(O)c1cccc(-c2noc(-c3ccccc3F)n2)c1
inactive: [1] | [2] | [3] | [4]

CCC/C=C/CO
inactive: [1] | [2] | [3] | [4]

Cc1ccc(N(CC2=NCCN2)c2cccc(O)c2)cc1
inactive: [1] | [2] | [3] | [4]

Nc1nc(N)nc(-c2cc(Cl)ccc2Cl)n1
inactive: [1] | [2] | [3] | [4]

CC1CCc2nccnc21 (stereo unspecified)
inactive: [1] | [2] | [3] | [4]

O/N=C/C=N/O
inactive: [1] | [2] | [3] | [4]
